Bioassay records deposited in PubChem by several laboratories.
CYP2C19 activ – cytochrome P450 2C19 (human) activation | P33261 | activation factor at 5 µM | recombinant CYP2C19, luciferin-H EGE luminescence; stronger effect = higher value; 0 = fully inhibited enzyme, 1 = untreated enzyme | 96,000 tested, under 10 active;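 active = activation factor of at least 2 at 5 µM in the primary screen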;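 note: 0 = wells with 2.5 mM tranylcypromine and 1 = vehicle-only wells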
CYP2C9 activ – increases human cytochrome P450 2C9 activity | activation factor at 5 µM | recombinant CYP2C9, luciferin-H conversion, luminescence; stronger effect = higher value; factor 1 = untreated enzyme, 0 = blocked | 96,000 tested, 1.4% active | P11712 | AID 1024;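 active = activation factor of 2 or more for CYP2C9 at a 5 µM dose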;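 note: 0 = sulfaphenazole-blocked wells and 1 = vehicle-only wells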
Target sequence (P11712 whole entry, looked up): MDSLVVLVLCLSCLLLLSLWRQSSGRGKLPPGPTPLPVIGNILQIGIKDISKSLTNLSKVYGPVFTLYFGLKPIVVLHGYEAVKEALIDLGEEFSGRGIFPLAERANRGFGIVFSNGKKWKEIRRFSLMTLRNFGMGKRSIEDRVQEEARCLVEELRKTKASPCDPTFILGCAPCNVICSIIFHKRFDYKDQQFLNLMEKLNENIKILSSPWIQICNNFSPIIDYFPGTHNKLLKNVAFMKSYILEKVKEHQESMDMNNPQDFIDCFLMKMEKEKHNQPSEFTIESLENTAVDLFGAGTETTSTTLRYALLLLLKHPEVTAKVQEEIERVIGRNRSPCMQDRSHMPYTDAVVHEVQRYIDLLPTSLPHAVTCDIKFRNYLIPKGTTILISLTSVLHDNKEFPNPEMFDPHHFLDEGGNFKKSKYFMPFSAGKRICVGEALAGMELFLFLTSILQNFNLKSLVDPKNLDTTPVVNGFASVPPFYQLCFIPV
CYP2C19 inhib – blocks human cytochrome P450 2C19; P33261; CYP2C19 Supersomes, luciferin-H EGE luminescence, 30 min; inhibition, % at 5 µM; 96,000 tested, 21% active;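 active = CYP2C19 inhibition above a set limit at 5 µM in the primary screen, cut at about 50% in these data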;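 note: plate controls were negative control wells for no effect and 2.5 mM tranylcypromine positive control for full effect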
CYP2C9 inhib – human CYP2C9 inhibition; P11712; inhibition, % at 5 µM; CYP2C9 Supersomes, luciferin-H conversion, luminescence; 96,000 tested, 20% active; AID 777;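 active = blocking of liver enzyme CYP2C9 beyond about 50% at 5 µM, limit read from the data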
Measles CPE – protection of cells from measles virus. protection (pct of control), % at 4 µM. 140,000 tested, 1.5% active. Measles virus-infected cells, CPE protection, absorbance; in the data active = protection mostly above about 24%, no sharp cut-off; inactive = mostly below about 26%
The depositor's hits bear a star; / = not tested or not shown. Hits are enriched below; roughly 22% of the tested compounds scored in any of these assays.

SMILES	CYP2C19 activ	CYP2C9 activ	CYP2C19 inhib	CYP2C9 inhib	Measles CPE
O=C(CSc1c[nH]c2ccccc12)NCC1CCCO1 (stereo not drawn)	0.5	1.2	54*	-17	9
CCN(CC)CCCNC(=O)c1nn(-c2cccc(OC)c2)c(=O)c2ccccc12	1.1	0.7	-7	29	3
CCCS(=O)(=O)NCc1ccc2c(c1)cc(C)n2C	/	/	/	/	8
COc1ccc(Cl)cc1N1C(=O)CC(N2CCc3ccccc32)C1=O (stereo not drawn)	0.1	0.7	91*	33	34
Cc1cccc(NS(=O)(=O)c2ccc(Oc3ccccc3)cc2)n1	0.2	0.7	83*	31	13
CCCCNC(=O)c1cnc2n(c1=O)CCS2	/	/	/	/	8
C=CCOCC(O)CS(=O)(=O)Cc1ccc(Cl)cc1 (stereo not drawn)	0.3	0.8	74*	17	2
CCOC(=O)c1cnc(SC2CCc3ccccc3C2=O)nc1N (stereo not drawn)	0.2	1.3	81*	-29	18
Cc1nc(CSc2nnc3scc(-c4ccc(Cl)cc4)n23)cs1	0.4	0.7	60*	31	4
COc1cc(C)nc(Oc2ccc(OCc3ccccc3)nn2)n1	0.2	0.7	75*	31	9
O=C(OCc1nc2ccccc2c(=O)[nH]1)c1cccs1	0.4	0.4	58*	59*	10
Fc1ccc(-c2nc3ccccc3c3nc4ccccc4n23)cc1	/	/	/	/	30
CSc1ccc(C2C(C#N)=C(N)N(c3ccccc3)C3=C2C(=O)CCC3)cc1 (stereo not drawn)	0.3	0.1	74*	90*	10
COc1cc(C)c(S(=O)(=O)n2ccc(C)n2)cc1C	0.2	1.6	83*	-65	1
COc1ccc(NC(=O)C23CC4CC(C2)CC(n2cnc(Br)n2)(C4)C3)c(OC)c1	1	1.1	5	-6	13
Cc1cccc(N2CCN(Cc3ccoc3)CC2)c1C	0.7	0.8	31	16	4
CCCCOc1ccc(/C=C/C(=O)Nc2ccc([N+](=O)[O-])cc2C)cc1	/	/	/	/	10
COc1ccc(NS(=O)(=O)c2ccc(OC)c(N(C)S(=O)(=O)c3ccc(Cl)cc3)c2)cc1	0.7	0.4	33	61*	4
Cc1ccccc1NS(=O)(=O)c1ccc2[nH]cc(C(=O)N(C)Cc3ccco3)c(=O)c2c1	0.9	0.8	14	25	7
CCCOc1c(OC)cccc1C1CC(=O)Nc2cc3c(cc21)OCO3 (stereo not drawn)	0	0.5	96*	52*	9
N=c1n(CCN2CCCCC2)c2ccccc2n1CC(O)c1ccc(Cl)c(Cl)c1 (stereo not drawn)	0.5	0.2	50	82*	3
O=C(O)CSc1nc(-c2ccccc2)cc(=O)[nH]1	1	1.1	2	-6	6
CCn1c(SCC(=O)Nc2ccccc2OC)nnc1-c1cnccn1	0.7	0.8	34	17	4
CC1(C)CC(=O)N(CC(=O)O)c2ccccc2S1(=O)=O	0.8	0.5	23	50	7
O=C(CSc1nnnn1-c1ccccc1)Nc1ccc(Cl)cc1	0.6	0.7	36	27	20
SMILES	CYP2C19 activ	CYP2C9 activ	CYP2C19 inhib	CYP2C9 inhib	Measles CPE
O=C(NCc1ccc2c(c1)OCO2)c1ccc(CS(=O)(=O)c2cccc(C(F)(F)F)c2)o1	0.2	0.1	76*	94*	/
O=C(NCCc1ccccc1)c1ccc2c(c1)N(Cc1ccccc1)C(=O)CS2=O (stereo not drawn)	0.5	0.1	48	86*	11
CCCN1C(=O)SC(CC(=O)Nc2ccccc2C)C1=O (stereo not drawn)	/	/	/	/	4
Cc1ccc(-c2nn3c(C)nnc3s2)cc1NC(=O)C(C)C	0.9	0.9	14	11	15
COc1ccc(CNc2ccc(S(N)(=O)=O)cc2)cc1	/	/	/	/	3
O=C(Cn1cnc2c(nnn2-c2ccc(F)cc2)c1=O)NCC1CCCO1 (stereo not drawn)	/	/	/	/	30
O=[N+]([O-])c1cc([N+](=O)[O-])c(N2CCOCC2)cc1NCc1ccccc1	0.7	0.1	29	86*	22
CCN(CC)C(=O)CSC1=C(C#N)C(c2ccco2)C(C(=O)OCCOC)=C(C)N1 (stereo not drawn)	/	/	/	/	6
